According to PubChem BioAssay (NCI):
This is part of a sample that, as a whole, favours compounds with a hit. Of some 79,000 tested, about 15% had one in any assay. Calls of active or inactive are those of the source. Cut-off read from the data, not from the text of the source: active = growth inhibition above about 70%; inactive = the rest.

Key:
[1] = NCI Yeast Anticancer Drug Screen. Data for the sgs1 mgt1 strain (AID 161);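 note: 0% = growth of cultures given vehicle only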; conditions: S. cerevisiae sgs1 mgt1 strain, stronger effect = higher value
How it was run: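 Mutant yeast exposed to compound; growth scored against vehicle-only wells.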

[2] = NCI Yeast Anticancer Drug Screen. Data for the CLN2oe strain (AID 163);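 note: 0% = growth of vehicle-only control cultures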; conditions: S. cerevisiae CLN2oe strain, stronger effect = higher value
How it was run: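 Growth of a genetically modified yeast strain is measured after compound exposure and compared with cultures given vehicle alone.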

[3] = NCI Yeast Anticancer Drug Screen. Data for the cln2 rad14 strain (AID 165);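 note: 0% = growth equal to vehicle treated cultures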; conditions: S. cerevisiae cln2 rad14 strain, stronger effect = higher value
How it was run: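 Compounds are applied to the cln2 rad14 yeast strain, and growth is then compared with that of vehicle-treated cultures to give inhibition.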

[4] = NCI Yeast Anticancer Drug Screen. Data for the bub3 strain (AID 167); conditions: S. cerevisiae bub3 mutant strain, stronger effect = higher value
How it was run: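 In this screen, a yeast mutant lacking normal mitotic checkpoint function is challenged with compound. Relative growth versus vehicle gives the inhibition value.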

[5] = NCI Yeast Anticancer Drug Screen. Data for the wt2 strain (AID 169);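 note: 0% = growth of vehicle-treated yeast cultures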; conditions: S. cerevisiae wt2 strain growth inhibition, stronger effect = higher value
How it was run: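 This strain belongs to a panel of yeast strains with defined genetic alterations in DNA damage repair or cell cycle control. Compounds are applied, and growth inhibition is measured against vehicle-treated cultures.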

[6] = NCI Yeast Anticancer Drug Screen. Data for the mlh1 strain (AID 171);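 note: 0% = growth of vehicle-treated control cultures of the same strain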; conditions: S. cerevisiae mlh1 strain growth inhibition, stronger effect = higher value
How it was run: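 Growth of the mutant yeast strain after compound exposure, expressed as inhibition relative to vehicle-only controls.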

[7] = NCI Yeast Anticancer Drug Screen. Data for the sgs1 strain (AID 173);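 note: 0% = growth of vehicle-only control cultures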; conditions: S. cerevisiae sgs1 mutant, stronger effect = higher value
How it was run: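 Growth of a yeast strain bearing a defined genetic alteration is measured after compound treatment. Inhibition is expressed relative to vehicle-only controls.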

[8] = NCI Yeast Anticancer Drug Screen. Data for the mlh1 rad18 strain (AID 175); conditions: S. cerevisiae mlh1 rad18 strain growth inhibition, stronger effect = higher value
How it was run: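 Read-out is yeast growth inhibition, calculated against vehicle-only controls. The compound was applied to a strain engineered with DNA damage repair alterations.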

[9] = NCI Yeast Anticancer Drug Screen. Data for the rad18 strain (AID 177); conditions: S. cerevisiae rad18 mutant growth inhibition, stronger effect = higher value
How it was run: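 Growth of the mutant yeast strain after compound exposure, normalised to vehicle-only cultures.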

[10] = at 5.0 µM (retest, dose inferred, filed as 0.5)
[11] = at 50.0 µM (retest, dose inferred, filed as 5.0)

Measured: growth inhibition

C[Si](C)(C)CNC(=O)OCc1ccccc1
inactive: [1]; [10] -8% | [1]; [11] -13% | [1]; at 50.0 µM 4.25% | [2]; at 1.2 µM -3% | [2]; at 3.7 µM -3% | [2]; at 11.0 µM 7% | [2]; at 33.0 µM 4% | [2]; at 100.0 µM 5% | [3]; [10] 14% | [3]; [11] 20% | [3]; at 50.0 µM -22.8% | [4]; at 1.2 µM 4% | [4]; at 3.7 µM 15% | [4]; [10] 6% | [4]; at 11.0 µM 35% | [5]; at 1.2 µM -1% | [5]; at 3.7 µM -1% | [5]; at 11.0 µM -1% | [5]; at 33.0 µM 0% | [5]; at 100.0 µM 3% | [6]; at 1.2 µM 3% | [6]; at 3.7 µM -7% | [6]; at 11.0 µM 4% | [6]; at 33.0 µM 18% | [6]; at 100.0 µM 38% | [7]; at 1.2 µM 1% | [7]; at 3.7 µM -1% | [7]; at 11.0 µM 1% | [7]; at 33.0 µM 1% | [7]; at 100.0 µM 4% | [8]; [10] -14% | [8]; [11] -1% | [8]; at 50.0 µM 7.5% | [9]; at 1.2 µM -3% | [9]; at 3.7 µM -2% | [9]; at 11.0 µM 8% | [9]; at 33.0 µM 17% | [9]; at 100.0 µM 49%
active: [4]; at 33.0 µM 83% | [4]; [11] 93% | [4]; at 50.0 µM 93.5% | [4]; at 100.0 µM 94%
